Assay outcomes: PubChem, National Center for Advancing Translational Sciences (NCATS)
ATXN2 expr inh: Primary qHTS for Inhibitors of ATXN expression. HEK-293 ATXN2-luciferase reporter, luminescence, 24 h. Potency, µM (series often up to 57 µM), for inactives: top-dose activity change, negative = inhibition, hits mostly inhibitors. 360,000 tested, 0.72% active; also: potency is read from the fitted curve at half-maximal effect; % is scaled to controls: 0 for no effect and ±100 for the full control effect; nearly all actives have a fitted effect of over 55% in size
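qHTS (up to 57 uM final) was run with 24 h compound exposure of reporter cells at 37 °C. Each well was multiplexed: SteadyGlo luminescence measured ATXN2-luciferase expression after a fluorogenic Gly-Phe-AFC viability readout (25 uM final).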
TGFb SMAD3 inh: qHTS for Inhibitors of TGF-b; 410,000 tested, 1.2% active; Potency, µM (doses to about 46.1 µM), for the others: at the highest dose activity, negative = inhibition, most hits filed as inhibitors; HepG2 CAGA-GFP TGF-b/SMAD3 reporter, GFP fluorescence, 18 h; TGF-beta stimulated, 500 pg/mL final; AID 588855, 2011; also: potency is read from the fitted curve at half-maximal effect; % is scaled to controls: 0 for no effect and ±100 for the full control effect; nearly all actives have a fitted effect of over 65% in size
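TGF-beta reporter screen: HEPG2 CAGA-GFP, 1% FBS, 500 pg/mL TGF-beta final, 18 h; per-cell GFP summed per well; curves fitted and categorized by class.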
Six1-Eya2 blk: qHTS Assay for Inhibitors of the Six1/Eya2 Interaction | AlphaScreen GST-Six1/His-Eya2 binding, biochemical; stronger effect = lower value | activity change, % (concentration not given with the values) | 360,000 tested, 0.56% active | AID 651725, 2012; in the data active = activity change below about -65%; inconclusive = mostly about -30% to -63%; also: % is scaled to controls: 0 for no effect and ±100 for the full control effect
Target sequence (O00167 whole entry, looked up): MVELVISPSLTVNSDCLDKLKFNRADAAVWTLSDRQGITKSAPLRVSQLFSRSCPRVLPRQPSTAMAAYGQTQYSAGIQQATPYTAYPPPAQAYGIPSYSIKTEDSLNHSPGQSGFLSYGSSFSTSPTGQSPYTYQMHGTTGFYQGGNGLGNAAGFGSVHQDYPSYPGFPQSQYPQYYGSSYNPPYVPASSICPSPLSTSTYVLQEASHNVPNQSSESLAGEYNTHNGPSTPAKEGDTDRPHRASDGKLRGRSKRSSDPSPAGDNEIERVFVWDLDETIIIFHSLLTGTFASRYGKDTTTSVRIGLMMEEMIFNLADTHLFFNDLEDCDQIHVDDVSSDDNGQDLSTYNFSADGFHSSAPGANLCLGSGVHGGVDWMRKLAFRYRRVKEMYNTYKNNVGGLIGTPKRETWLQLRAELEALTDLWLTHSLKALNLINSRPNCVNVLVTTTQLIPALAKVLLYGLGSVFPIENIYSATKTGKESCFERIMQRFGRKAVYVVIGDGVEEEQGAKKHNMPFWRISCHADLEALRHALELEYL
Target sequence (Q15475 whole entry, looked up): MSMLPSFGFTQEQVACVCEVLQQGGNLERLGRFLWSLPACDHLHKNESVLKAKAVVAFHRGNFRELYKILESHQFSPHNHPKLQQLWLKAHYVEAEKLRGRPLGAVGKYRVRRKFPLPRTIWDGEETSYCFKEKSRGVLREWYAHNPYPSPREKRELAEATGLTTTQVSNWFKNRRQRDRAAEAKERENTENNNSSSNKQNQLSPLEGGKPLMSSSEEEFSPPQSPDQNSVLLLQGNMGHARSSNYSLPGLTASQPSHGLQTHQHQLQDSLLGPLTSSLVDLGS
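Six1/Eya2 binding was read as AlphaScreen signal after compounds were pinned into GST-Six1 plus His-tagged Eya2 (5X stock 250/500 nM) in pH 8.0 Tris/NaCl/TCEP buffer, beads added, then incubated 1 h, 37 C, dark.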
CtBP-E1A inh: qHTS Assay for Inhibitors of the CtBP/E1A Interaction; CtBP / adenovirus E1A interaction (AlphaScreen); AlphaScreen GST-E1A/His-CtBP binding, 1536-well; stronger effect = lower value; activity change, % (concentration not given with the values); 340,000 tested, 0.49% active; AID 651724, 2012; in the data active = activity change below about -65%; inconclusive = mostly about -30% to -63%; also: % is scaled to controls: 0 for no effect and ±100 for the full control effect
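GST-E1A and His-tagged CtBP (125 nM each as 5X stock) were preincubated with pin-transferred compound for 2 h at 37 °C in the dark, then glutathione donor and nickel acceptor beads were added for 1 h before AlphaScreen reading.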
HepG2 tox: qHTS for Inhibitors of TGF-b: Cytotox Counterscreen; HepG2 CAGA-GFP viability, ATP luminescence, 18 h; Potency, µM (top dose mostly 46.1 µM), inactives show at the highest dose activity change, negative = cytotoxicity, hits mostly cytotoxic; 410,000 tested, 0.76% active; also: potency is read from the fitted curve at half-maximal effect
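HepG2 CAGA-GFP cells (1000/well, DMEM with 1% FBS) received compound, then TGF-beta at 500 pg/mL final, and were incubated 18 hours at 37 degrees C. Viability was read by CellTiter-Glo luminescence. Media-only wells were set as complete cell-killing and DMSO as no toxicity.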
ATXN viability: Viability Counterscreen for Primary qHTS for Inhibitors of ATXN expression. S2 cells (HEK-293 line with an ATXN2-luciferase reporter) viability, CellTiter-Fluor protease fluorescence, 24 h. Potency, µM (titrated, usually from 56.7 µM), usual class: cytotoxic. 400,000 tested, 0.49% active. AID 651635, 2014; also: potency is read from the fitted curve at half-maximal effect; nearly all actives have a fitted effect of over 40% in size
* hit, by the source's call; ! = a repeat was not active; [ ] = dose if it differs, or a comment. An excerpt weighted towards active compounds, which were near 2.8% of everything screened. Unless noted, calls follow the shape of the dose curve; as a rule, active = well fitted curve in the direction sought with a large enough effect; inconclusive = small, poorly fitted or top-dose-only effect, or another doubt; inactive = no such curve, though single readings can be large; an effect the other way counts as inactive or inconclusive.

How did CCOc1ccc(NCc2cccn2-c2nnc(N3CCC(C(=O)NCCCN4CCCCC4C)CC3)s2)cc1 (stereo not drawn) do in these assays?
TGFb SMAD3 inh: -23%; Six1-Eya2 blk: -23; HepG2 tox: 20µM*; ATXN viability: inactive

How did C=CCC[C@H](Cc1ccc(F)cc1)C(=O)OC[C@H](Cc1c[nH]c2ccccc12)NC(=O)[C@H](CC=C)CC(=O)N(CCO)Cc1ccccc1 do in these assays?
ATXN2 expr inh: inconclusive; TGFb SMAD3 inh: inconclusive; Six1-Eya2 blk: -15; CtBP-E1A inh: -11; HepG2 tox: -27%; ATXN viability: 32µM*

Results for CCC(C(=O)Nc1ccc(C(=O)Nc2ccccc2C(=O)O)cc1)c1ccccc1 (stereo not drawn) ?
ATXN2 expr inh: -6%; TGFb SMAD3 inh: 0%; Six1-Eya2 blk: inconclusive; CtBP-E1A inh: -81*; HepG2 tox: -1%; ATXN viability: inactive

What do the screens show for `COc1cccc(/C=N/NC(=O)C(c2ccncc2)N2CCOCC2)c1` (stereo not drawn)?
ATXN2 expr inh: 24%; TGFb SMAD3 inh: 0%; Six1-Eya2 blk: -3; CtBP-E1A inh: 9; HepG2 tox: -33%; ATXN viability: inactive

What do the screens show for `O=C(NCCc1ccccc1)c1ccc(CSc2nc3ccncc3n2Cc2ccccc2F)cc1`?
ATXN2 expr inh: -18%; TGFb SMAD3 inh: 7.1µM*; HepG2 tox: -19%; ATXN viability: inconclusive

What do the screens show for `O=C(NCC(c1ccc2c(c1)OCO2)N1CCN(c2ccccc2)CC1)C(=O)Nc1ccc(F)cc1` (stereo not drawn)?
TGFb SMAD3 inh: 11%; HepG2 tox: 0%

Results for COc1cccc(Nc2nc(C(N)CO)cs2)n1 (stereo not drawn) ?
ATXN2 expr inh: 0%; TGFb SMAD3 inh: 13%; Six1-Eya2 blk: inconclusive; CtBP-E1A inh: -76*; HepG2 tox: -10%; ATXN viability: inactive

How did Cc1c(C(=O)NCCCc2ccncc2)cnn1-c1ncc2c(n1)-c1ccccc1CC2 do in these assays?
ATXN viability: inactive

How did Cc1cncc2cccc(S(=O)(=O)N3CCCN(C(=O)CN)C[C@@H]3C)c12 do in these assays?
ATXN2 expr inh: 10%

What do the screens show for `C=C1C[C@@]2(O)O[C@@]3(C[C@H]2C(C)C)[C@H](C)CC[C@H]13`?
ATXN2 expr inh: -3%

What do the screens show for `CCc1ccc(OCC(=O)NC(NC(=S)Nc2ccccc2C)C(Cl)(Cl)Cl)cc1` (stereo not drawn)?
ATXN2 expr inh: inconclusive; TGFb SMAD3 inh: inconclusive; Six1-Eya2 blk: 2; CtBP-E1A inh: 9; HepG2 tox: -102%; ATXN viability: inconclusive

How did O=C(N/N=C/c1cc(Br)c(Br)o1)c1ccc2c(c1)OCCO2 do in these assays?
ATXN2 expr inh: -13%; TGFb SMAD3 inh: 2%; Six1-Eya2 blk: -28; CtBP-E1A inh: -4; HepG2 tox: 14%; ATXN viability: inconclusive

How did O=C(NC1CCCC1)c1ccc(CSc2nc3ccncc3n2Cc2ccc(F)cc2)cc1 do in these assays?
ATXN2 expr inh: inconclusive; TGFb SMAD3 inh: 7.9µM*!; Six1-Eya2 blk: -2; CtBP-E1A inh: 2; HepG2 tox: -37%; ATXN viability: inconclusive

How did Cc1ccc(-c2ccc(C3C(C#N)=C(N)Oc4n[nH]c(C)c43)o2)cc1 (stereo not drawn) do in these assays?
ATXN2 expr inh: -3%; TGFb SMAD3 inh: inconclusive; Six1-Eya2 blk: -15; CtBP-E1A inh: -18; HepG2 tox: 16µM*; ATXN viability: inactive

Results for CC1Cc2cc(S(=O)(=O)NCc3ccccc3)ccc2N1C(=O)C1CC1 (stereo not drawn) ?
ATXN2 expr inh: -18%; TGFb SMAD3 inh: -17%; Six1-Eya2 blk: 1; CtBP-E1A inh: -5; HepG2 tox: -30%; ATXN viability: inactive

What do the screens show for `CCN1/C(=C/c2ccc3cccc(C)c3[n+]2CC)Sc2ccccc21`?
ATXN2 expr inh: inconclusive; TGFb SMAD3 inh: 264%; Six1-Eya2 blk: -18; CtBP-E1A inh: -19; HepG2 tox: 14µM*; ATXN viability: inconclusive

Results for Cc1[nH]n2c(=O)cc(-c3ccc([N+](=O)[O-])cc3)nc2c1-c1ccccc1 ?
ATXN2 expr inh: 20µM*; TGFb SMAD3 inh: inconclusive; Six1-Eya2 blk: -22; CtBP-E1A inh: -11; HepG2 tox: -56%; ATXN viability: inconclusive

How did Cn1ccnc1SCc1ccc([N+](=O)[O-])cc1 do in these assays?
ATXN2 expr inh: 11%; TGFb SMAD3 inh: 27%; Six1-Eya2 blk: -2; CtBP-E1A inh: 1; HepG2 tox: -2%; ATXN viability: inactive

What do the screens show for `COc1ccc(Nc2nc(N)c(C(=O)c3ccc(OC)cc3)s2)cc1`?
ATXN2 expr inh: inconclusive; TGFb SMAD3 inh: 13µM*; Six1-Eya2 blk: 16; CtBP-E1A inh: -6; HepG2 tox: -153%; ATXN viability: inconclusive

What do the screens show for `Cc1cc(C)nc(N/N=C/c2cc(Br)ccc2O)n1`?
ATXN2 expr inh: inconclusive; TGFb SMAD3 inh: inconclusive; Six1-Eya2 blk: inconclusive; CtBP-E1A inh: -81*; HepG2 tox: -19%; ATXN viability: inactive

How did CCC(=O)N1CCc2cc(Br)cc(S(=O)(=O)NCCc3ccccc3)c21 do in these assays?
ATXN2 expr inh: -17%; TGFb SMAD3 inh: inconclusive; HepG2 tox: 4%; ATXN viability: inconclusive

How did Cc1ccc(C(=O)n2c(N)nc3ccccc32)cc1 do in these assays?
ATXN2 expr inh: 2.8µM*; TGFb SMAD3 inh: -8%; Six1-Eya2 blk: 1; CtBP-E1A inh: 2; HepG2 tox: -37%; ATXN viability: inactive

What do the screens show for `Cc1ccc(C(=O)c2oc3ccccc3c2NC(=O)c2cc(-c3ccccc3)on2)cc1F`?
ATXN2 expr inh: 2%; TGFb SMAD3 inh: 12%; HepG2 tox: 7%; ATXN viability: inactive

Results for O=C(NCc1nnc2n1CCN(Cc1ccc(C(F)(F)F)cc1)CC2)c1cccc(F)c1 ?
ATXN viability: inactive

Results for Cc1cc(/C=C(/C#N)c2nc3ccccc3[nH]2)c(C)n1-c1cc(C(=O)O)cc(C(=O)O)c1 ?
ATXN2 expr inh: -4%; TGFb SMAD3 inh: 14%; Six1-Eya2 blk: -69*; CtBP-E1A inh: -66*; HepG2 tox: 0%; ATXN viability: inactive

How did O=C(NCCc1ccccc1)c1ccc(Cn2c(=O)c3cccn3c3cccnc32)cc1 do in these assays?
TGFb SMAD3 inh: 0%; HepG2 tox: -1%
